Reference: PubChem BioAssay AID725 (NMMLSC, 2007)
In all, about 1,300 compounds went through this assay and fewer than 10 were called active. The rule behind the calls is not given here. A selection follows.

Each compound was assayed against N-formyl peptide receptor 2 (Homo sapiens) (UniProt P25090) (assay: FPRL1 fluorescent ligand binding inhibitors, primary screen, selectivity assay for FPR ligand SAR project, cell-based, flow cytometry, HTS counterscreen (AID 725)). Conditions: FPRL1-expressing cells, active compounds read high, concentration not given here.
N-formyl peptide receptor 2 (Homo sapiens), sequence (P25090 whole entry, looked up): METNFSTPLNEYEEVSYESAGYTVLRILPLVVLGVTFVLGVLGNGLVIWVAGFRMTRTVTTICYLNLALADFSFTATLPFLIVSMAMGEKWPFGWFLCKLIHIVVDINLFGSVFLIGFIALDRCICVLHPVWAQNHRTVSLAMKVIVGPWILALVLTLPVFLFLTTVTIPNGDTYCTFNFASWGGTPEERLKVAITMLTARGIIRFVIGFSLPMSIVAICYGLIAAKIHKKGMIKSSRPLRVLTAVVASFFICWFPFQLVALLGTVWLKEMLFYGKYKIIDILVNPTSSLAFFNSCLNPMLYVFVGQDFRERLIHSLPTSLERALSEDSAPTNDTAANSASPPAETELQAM
In the case of COc1ccc(C2C(C(=O)N3CCCC(C)C3)c3ccccc3C(=O)N2C)cc1 (stereo unspecified), the inhibition is reported as 2.3% (inactive). CCOC(=O)c1c(NC(=O)c2ccc(OC)cc2)sc(C)c1C was tested, and the inhibition was -3.8% (inactive). With COc1ccc(N2C(=O)CSC2c2ccc(C(C)C)cc2)cc1 (stereo unspecified) the inhibition was 4.8% (inactive). For COc1ccc(C2/C(=C(\O)c3ccccc3)C(=O)C(=O)N2CCN2CCOCC2)cc1 (stereo unspecified), the inhibition was 0.4% (inactive). Cc1ccc(N2C(=O)C(=O)/C(=C(\O)c3ccc(Cl)cc3)C2c2ccc(O)cc2)cc1Br (stereo unspecified) was tested, and the inhibition was -2.4% (inactive). O=C(Oc1ccc2c(=O)c(Oc3ccccc3Br)c(C(F)(F)F)oc2c1)c1cccs1 was tested, and the inhibition was -1.4% (inactive). For CCOC(=O)c1c(NC(=O)c2ccc(Cl)cc2)sc2c1CCC(C)C2 (stereo unspecified), the inhibition was -4.7% (inactive). For Cc1onc(-c2c(Cl)cccc2Cl)c1C(=O)N1CCCCCC1, the inhibition was -6.1% (inactive). In the case of Cc1onc(-c2c(Cl)cccc2Cl)c1C(=O)NC1CCCCC1, the inhibition is reported as -7.3% (inactive). With Cc1cc(C)cc(N2C(=O)N(c3ccccc3Cl)C3CS(=O)(=O)CC32)c1 (stereo unspecified) the inhibition was 2.6% (inactive). CCOC(=O)c1c(NC(=O)c2ccccc2Cl)sc2c1CCC2 was tested, and the inhibition was 0% (inactive). In the case of CCn1c2c(c(=O)n3ncc(C(=O)O)c13)CN(Cc1ccccc1)CC2, the inhibition is reported as 9.1% (inactive). With COC(=O)c1c(NC(=O)c2cc(OC)c(OC)c(OC)c2)sc(C)c1C the inhibition was -10.3% (inactive). With COC(=O)c1c(NC(=O)c2ccc(F)cc2)sc2c1CCC2 the inhibition was -10.9% (inactive). CCc1ccc(Oc2c(C(F)(F)F)oc3cc(OCC(=O)OC4CCCCC4)ccc3c2=O)cc1 was tested, and the inhibition was 1.4% (inactive). For Cc1ccc(N2C(=O)CSC2c2ccc(C(C)(C)C)cc2)cc1F (stereo unspecified), the inhibition was -16.2% (inactive). For CCOC(=O)c1c(NC(=O)c2ccccc2C(=O)O)sc(C)c1C, the inhibition was -6.4% (inactive). In the case of CC(C)c1ccc(C2/C(=C(\O)c3ccc(F)cc3)C(=O)C(=O)N2CCN2CCOCC2)cc1 (stereo unspecified), the inhibition is reported as 5.6% (inactive). With O=C1C(=O)N(Cc2cccnc2)C(c2ccc(F)cc2)/C1=C(\O)c1ccccc1 (stereo unspecified) the inhibition was 6.7% (inactive). With CCCCn1c(=O)c2oc3ccccc3c2n(Cc2cccc(C)c2)c1=O the inhibition was -15.7% (inactive). With Cc1cc(=O)n2[nH]cc(C(=O)O)c2n1 the inhibition was -16.5% (inactive). For CCC(=O)Oc1ccc2c(C)c(Cc3ccccc3)c(=O)oc2c1C, the inhibition was -5.7% (inactive). For COC(=O)c1c(NC(=O)c2cccs2)sc(C)c1C, the inhibition was 1.5% (inactive). For COc1ccc(OC)c(C2SCCN2S(=O)(=O)c2ccc(C)cc2)c1 (stereo unspecified), the inhibition was 6.1% (inactive). With Cc1ccc(C(=O)O)cc1NC(=O)C1C2CCC(C2)C1C(=O)O (stereo unspecified) the inhibition was 3.8% (inactive). With CCOC(=O)c1c(NC(=O)c2ccccc2OCC)sc2c1CCCC2 the inhibition was -11.3% (inactive). For CN1C(=O)c2ccccc2C(C(=O)N2CCCC2)C1c1cccs1 (stereo unspecified), the inhibition was -3% (inactive). CCOC(=O)C(CC)Oc1ccc2c(=O)c(-c3ccc(OC)c(OC)c3)c(C(F)(F)F)oc2c1 (stereo unspecified) was tested, and the inhibition was 7.8% (inactive). In the case of O=C1C(=O)N(c2nncs2)C(c2cccs2)/C1=C(/O)c1ccc(F)cc1 (stereo unspecified), the inhibition is reported as -5.3% (inactive). For COC(=O)c1c(NC(=O)c2cncc(Br)c2)sc2c1CCCC2, the inhibition was -1.3% (inactive). Cc1ccc(/C(O)=C2/C(=O)C(=O)NC2c2ccc3c(c2)OCO3)cc1 (stereo unspecified) was tested, and the inhibition was 1.1% (inactive). O=c1c(-c2cccc(Cl)c2)c(C(F)(F)F)oc2c(CN3CCOCC3)c(O)ccc12 was tested, and the inhibition was 3.4% (inactive). With O=c1c(-c2ccc(Cl)cc2)c(C(F)(F)F)oc2c(CN3CCCCC3)c(O)ccc12 the inhibition was 2.2% (inactive). With CC(C)c1ccc(C2/C(=C(\O)c3ccccc3)C(=O)C(=O)N2CCC(=O)O)cc1 (stereo unspecified) the inhibition was 7.3% (inactive). For CCOC(=O)c1oc2cc(OCc3ccc(F)cc3)ccc2c(=O)c1-c1ccccc1OC, the inhibition was 1.2% (inactive). CN(C)CCCN1C(=O)C(O)=C(C(=O)c2ccco2)C1c1ccccc1 (stereo unspecified) was tested, and the inhibition was 9.4% (inactive). For Cc1nnc(N2C(=O)C(O)=C(C(=O)c3cccs3)C2c2ccccc2)s1 (stereo unspecified), the inhibition was 1.7% (inactive). For COc1ccc(OC)c(C(=O)CC2(O)C(=O)N(C)c3ccccc32)c1 (stereo unspecified), the inhibition was 1.1% (inactive). With CCCCCCc1cc2c(=O)c(-c3nc4ccccc4n3C)c(C(F)(F)F)oc2cc1O the inhibition was 3.9% (inactive). In the case of CCOC(=O)c1c(NC(=O)c2cccs2)sc2c1CCC(C(C)(C)C)C2 (stereo unspecified), the inhibition is reported as -4.5% (inactive). In the case of C=CCN1C(=O)C2C(c3ccccc3)C=CC(c3ccccc3)C2C1=O (stereo unspecified), the inhibition is reported as -6.2% (inactive). O=C(c1ccc(F)cc1)N(Cc1ccco1)Cc1ccccc1Cl was tested, and the inhibition was -1.7% (inactive). COCCN1C(=O)C(=O)/C(=C(/O)c2ccccc2)C1c1ccc(C(C)C)cc1 (stereo unspecified) was tested, and the inhibition was 3.7% (inactive). CCN(C(=O)c1noc2c1CC(C)CC2)c1cccc(C)c1 (stereo unspecified) was tested, and the inhibition was -9.6% (inactive). O=C(C(c1ccccc1)N1Cc2ccccc2C1=O)N1CCCCCC1 (stereo unspecified) was tested, and the inhibition was 1.9% (inactive). In the case of O=C(CSc1nnc(-c2ccco2)o1)c1cccc2ccccc12, the inhibition is reported as -5.2% (inactive). With Cc1ccc(C2/C(=C(\O)c3ccccc3)C(=O)C(=O)N2CCN2CCNCC2)cc1 (stereo unspecified) the inhibition was 7.6% (inactive). For CCc1c(C)sc(NC(=O)C2C3C=CC(C3)C2C(=O)O)c1C(=O)OC(C)C (stereo unspecified), the inhibition was -6% (inactive). For O=C1C(=O)N(CCN2CCOCC2)C(c2ccco2)/C1=C(\O)c1ccc(F)cc1 (stereo unspecified), the inhibition was 5.5% (inactive). For O=C1O[C@@H]2C[C@H]3C[C@@H]2[C@@H]1[C@H]3C(=O)N1CCc2ccccc21, the inhibition was -14.7% (inactive). Nc1nonc1-c1nc2ccccc2n1CC(=O)Nc1ccccc1Cl was tested, and the inhibition was -1.8% (inactive). For O=C(Nc1cccc(C(=O)N(Cc2ccccc2)Cc2ccccc2)c1)[C@@H]1[C@H]2C[C@H]3[C@@H]1C(=O)O[C@H]3C2, the inhibition was 3.8% (inactive). With CCN1C(=O)C(=C2CCCC2)N(CC)C1=O the inhibition was 8% (inactive). For CCc1cc2c(=O)c(-c3nc4ccccc4s3)c(C)oc2c(CN2CCCCC2)c1O, the inhibition was -7.2% (inactive). In the case of COc1ccc(C2C(C(=O)c3cccs3)=C(O)C(=O)N2Cc2cccnc2)cc1OC (stereo unspecified), the inhibition is reported as -3.8% (inactive). CC(O)CN1C(=O)C(=O)/C(=C(\O)c2ccccc2)C1c1cccnc1 (stereo unspecified) was tested, and the inhibition was 1.7% (inactive).
